Test results published in PubChem BioAssay (Tox21).
Inconclusive results are not listed. Entries that show only a call come without a potency. Activity calls are given as the source filed them. Unless noted, the call rests on the fitted dose curve; in most records, active means well fitted curve in the direction sought with a large enough effect in the repeat runs; inconclusive means weak or mixed curves; inactive means no such curve, though single readings can be large; an effect the other way counts as inactive or inconclusive.

How the values were obtained:
[1] = qHTS assay to identify small molecule antagonists of the estrogen receptor beta (ER-beta) signaling pathway - cell viability counter screen (AID 1259382); conditions: ER-beta-UAS-bla HEK293T viability, CellTiter-Glo luminescence, 16 h; series mostly up to 92.4 µM;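 further: HEK293T cells carrying ER-beta-UAS-bla reporter stimulated with estradiol; nearly all actives have a fitted effect of over 55% in size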
In short: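 ER-beta-UAS-bla HEK293T cells in 2% charcoal-stripped FBS medium, treated with compound plus 1 nM 17-beta-estradiol for 16 h at 37C. Viability read by CellTiter-Glo luminescence after 30 min at room temperature in the same wells.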

[2] = biological target: Thyrotropin receptor (Homo sapiens) (UniProt P16473); test: qHTS assay to identify small molecule antagonists of the thyroid stimulating hormone receptor (TSHR) signaling pathway (AID 1259385; calls by dose curve; further: nearly all actives have a fitted effect of over 20% in size); conditions: TSHR-HEK293 cAMP HTRF, TSH-stimulated antagonist mode; series mostly up to 92.4 µM
Chain of Thyrotropin receptor (Homo sapiens) (P16473 whole entry, looked up): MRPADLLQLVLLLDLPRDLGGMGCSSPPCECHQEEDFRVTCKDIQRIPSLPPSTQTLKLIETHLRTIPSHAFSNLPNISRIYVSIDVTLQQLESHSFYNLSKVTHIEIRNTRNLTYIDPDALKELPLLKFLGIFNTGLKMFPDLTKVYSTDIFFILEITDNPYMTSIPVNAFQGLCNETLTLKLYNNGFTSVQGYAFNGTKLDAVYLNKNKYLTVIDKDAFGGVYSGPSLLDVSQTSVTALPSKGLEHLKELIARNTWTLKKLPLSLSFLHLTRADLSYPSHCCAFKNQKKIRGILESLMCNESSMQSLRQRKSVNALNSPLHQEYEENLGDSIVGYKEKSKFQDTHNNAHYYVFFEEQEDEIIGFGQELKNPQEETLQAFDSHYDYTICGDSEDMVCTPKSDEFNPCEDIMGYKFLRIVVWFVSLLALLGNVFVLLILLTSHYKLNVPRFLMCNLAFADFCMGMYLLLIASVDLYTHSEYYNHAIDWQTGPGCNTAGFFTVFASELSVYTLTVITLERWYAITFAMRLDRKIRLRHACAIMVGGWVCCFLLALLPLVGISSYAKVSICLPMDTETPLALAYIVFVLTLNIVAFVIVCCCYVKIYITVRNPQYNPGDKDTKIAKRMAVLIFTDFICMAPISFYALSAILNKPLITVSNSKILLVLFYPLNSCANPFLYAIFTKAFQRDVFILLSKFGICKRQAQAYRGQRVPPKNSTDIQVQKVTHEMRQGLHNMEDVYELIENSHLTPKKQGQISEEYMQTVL
In short: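 TSHR-HEK293 cells were plated and held 18 h at 37C/5% CO2, then given compound plus Ro20-1724 and stimulated with TSH at 1.5 ng/mL final. After 30 min at room temperature, cAMP was detected with cAMP-d2/anti-cAMP-cryptate (1 h) by fluorescence.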

[3] = qHTS assay to identify small molecule agonists of the estrogen receptor alpha (ER-alpha) signaling pathway in the presence of an antagonist - cell viability counter screen (AID 1259386); conditions: VM7Luc4E2 viability, CellTiter-Fluor fluorescence, 22 h; series mostly up to 92.4 µM;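 further: cells exposed to compounds for 22 h at 37 °C before the viability read; nearly all actives have a fitted effect of over 30% in size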
In short: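 Cell viability in VM7Luc4E2 cells (endogenous full-length ER-alpha) measured by CellTiter-Fluor fluorescence in the same wells as the luciferase screen. Cells pre-cultured 5 days in charcoal-stripped serum, then treated 22 h with compounds at 15 concentrations plus 10.0nM ICI-182,780.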

[4] = biological target: Progesterone receptor (Homo sapiens) (UniProt P06401); test: qHTS assay to identify small molecule agonists of the progesterone receptor (PR) signaling pathway (AID 1346784; calls by dose curve; further: nearly all actives have a fitted effect of over 30% in size); conditions: PR-UAS-bla HEK293T, beta-lactamase FRET ratio, 16 h; series mostly up to 92.4 µM
Chain of Progesterone receptor (Homo sapiens) (P06401 whole entry, looked up): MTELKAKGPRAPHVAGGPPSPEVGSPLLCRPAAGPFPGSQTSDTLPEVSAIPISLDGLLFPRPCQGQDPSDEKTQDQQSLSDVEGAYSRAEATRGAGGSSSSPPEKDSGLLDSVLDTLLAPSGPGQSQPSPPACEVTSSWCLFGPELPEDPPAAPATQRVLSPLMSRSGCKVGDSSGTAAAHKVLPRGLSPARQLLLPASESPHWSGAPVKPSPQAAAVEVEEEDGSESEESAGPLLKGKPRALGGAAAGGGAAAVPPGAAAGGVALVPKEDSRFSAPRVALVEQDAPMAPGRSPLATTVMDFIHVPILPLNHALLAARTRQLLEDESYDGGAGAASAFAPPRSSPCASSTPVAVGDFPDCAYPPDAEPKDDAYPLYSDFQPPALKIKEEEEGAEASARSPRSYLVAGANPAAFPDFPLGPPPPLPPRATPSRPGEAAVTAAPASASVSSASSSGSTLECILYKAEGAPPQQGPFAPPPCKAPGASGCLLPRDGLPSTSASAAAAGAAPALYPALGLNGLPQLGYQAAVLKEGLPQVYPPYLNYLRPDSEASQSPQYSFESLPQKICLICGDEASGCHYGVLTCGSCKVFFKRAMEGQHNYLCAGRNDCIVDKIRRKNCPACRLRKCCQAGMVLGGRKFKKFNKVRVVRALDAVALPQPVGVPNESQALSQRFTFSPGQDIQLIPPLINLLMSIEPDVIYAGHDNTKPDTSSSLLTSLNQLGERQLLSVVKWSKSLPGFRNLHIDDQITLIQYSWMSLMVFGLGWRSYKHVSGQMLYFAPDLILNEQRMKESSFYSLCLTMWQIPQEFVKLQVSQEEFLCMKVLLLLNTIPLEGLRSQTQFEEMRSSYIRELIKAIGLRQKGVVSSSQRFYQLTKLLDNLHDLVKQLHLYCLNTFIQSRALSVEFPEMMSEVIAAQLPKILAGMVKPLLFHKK
In short: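 Cells (PR-UAS-bla HEK 293T, GripTite) were plated in assay medium containing 2% charcoal-stripped FBS and incubated 6 hr. Test compounds in DMSO were added for 16 hr at 37C. FRET substrate was then loaded for 2 hr at room temperature before fluorescence reading.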

[5] = biological target: Progesterone receptor (Homo sapiens) (UniProt P06401); test: qHTS assay to identify small molecule antagonists of the progesterone receptor (PR) signaling pathway (AID 1346795; active means well fitted inhibition curve with a large enough effect in the signal ratio in the repeat runs, not every such curve was filed as active; the % refers to the signal ratio); conditions: PR-UAS-bla HEK293T, beta-lactamase FRET ratio, 16 h; series mostly up to 92.4 µM
In short: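 Antagonist mode: compounds tested against 1 nM (final) promegestone stimulation in HEK293T cells expressing PR-UAS-bla reporter, 16 hr at 37C, 5% CO2; beta-lactamase activity detected via B/G FRET substrate after 2 hr at room temperature.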

[6] = qHTS assay to identify small molecule antagonists of the progesterone receptor (PR) signaling pathway - cell viability counter screen (AID 1346798); conditions: PR-UAS-bla HEK293T viability, CellTiter-Glo luminescence, 16 h; series mostly up to 92.4 µM; further: nearly all actives have a fitted effect of over 50% in size
In short: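 Counter screen for cytotoxicity: viability of PR-UAS-bla HEK293T cells was measured with CellTiter-Glo luminescence following 16 hr compound exposure in the presence of R5020.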

[7] = qHTS assay to identify small molecule antagonists of the TGF-beta/Smad signaling pathway - cell viability counter screen (AID 1346824); conditions: SBE-bla HEK293T viability, CellTiter-Glo luminescence; series mostly up to 76.8 µM; further: nearly all actives have a fitted effect of over 50% in size
In short: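 SBE-bla HEK 293T cells were plated overnight at 37 C, then given compounds in DMSO plus TGF-beta1 (added as 0.25 ng/mL solution) for 5 hr. After the bla read, CellTiter-Glo was added to the same wells and luminescence read after 30 min at room temperature.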

[8] = qHTS assay to identify small molecule agonists of the TGF-beta/Smad signaling pathway - cell viability counter screen (AID 1346829); conditions: SBE-bla HEK293T viability, CellTiter-Glo luminescence, 5 h; series mostly up to 76.8 µM; further: top concentration of the series differs between compounds; nearly all actives have a fitted effect of over 45% in size
In short: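 In parallel with the Smad reporter read, viability of HEK 293T cells stably carrying SBE-bla is quantified by ATP luminescence following 5 hr compound treatment.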

[9] = qHTS assay to identify small molecule agonists of the TGF-beta/Smad signaling pathway (AID 1346859; active means well fitted activation curve with a large enough effect in the signal ratio in the repeat runs, not every such curve was filed as active; the % refers to the signal ratio); conditions: SBE-bla HEK293T, TGF-beta/Smad beta-lactamase reporter, 5 h; series mostly up to 76.8 µM
In short: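 Reporter line: HEK 293T with stably integrated SBE-controlled beta-lactamase. Compound exposure lasts 5 hr at 37 C and 5% CO2; substrate loading follows for 2 hr at room temperature, with emission read at 460 and 530 nm.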

[10] = Human pregnane X receptor (PXR) small molecule agonists, qHTS cell viability counter screen (AID 1346977); conditions: PXR-Luc HepG2 viability, CellTiter-Fluor, 24 h; series mostly up to 92.4 µM; further: nearly all actives have a fitted effect of over 50% in size
In short: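 Cytotoxicity counter screen run in the same wells as the PXR luciferase assay, using PXR-Luc HepG2 cells in charcoal-stripped serum medium. Viability: CellTiter-Fluor fluorescence after 24hr compound treatment.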

[11] = Caspase-3/7 induction in HepG2 cells by small molecules, qHTS assay (AID 1346978); conditions: HepG2 caspase-3/7 activation, Caspase-Glo luminescence, 17 h; series mostly up to 92.4 µM; further: nearly all actives have a fitted effect of over 15% in size
In short: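 Wild-type HepG2 cells (2,000/well) were settled 5 h at 37 C, 5% CO2, then exposed to compounds in DMSO for 17 h. Caspase-3/7 activity was read by luminescence 30 min after adding Caspase-Glo 3/7 reagent at room temperature.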

[12] = Caspase-3/7 induction in CHO-K1 cells by small molecules, qHTS cell viability counter screen (AID 1346979); conditions: CellTiter-Fluor fluorescence, 17 h; series mostly up to 92.4 µM; further: nearly all actives have a fitted effect of over 35% in size
In short: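 Cytotoxicity counter screen run in parallel with the caspase-3/7 assay: CHO-K1 cells, 16hr compound treatment at 37C, then CellTiter-Fluor for 1hr before fluorescence reading.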

[13] = Caspase-3/7 induction in CHO-K1 cells by small molecules, qHTS assay (AID 1346980); conditions: CHO-K1 caspase-3/7 induction, Caspase-Glo luminescence, 17 h; series mostly up to 92.4 µM; further: nearly all actives have a fitted effect of over 15% in size
In short: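 Wild-type cells were seeded at 1,500 per well and settled 5 hr at 37 C, 5% CO2, then exposed to DMSO-dissolved compounds for 17 hr. Caspase-Glo 3/7 reagent was added, and luminescence was read after 30min at room temperature.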

[14] = Caspase-3/7 induction in HepG2 cells by small molecules, qHTS cell viability counter screen (AID 1346981); conditions: CellTiter-Fluor fluorescence, 17 h; series mostly up to 92.4 µM; further: nearly all actives have a fitted effect of over 30% in size
In short: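 Wild-type HepG2 cells, 2,000/well, settled 5 hr at 37 C, 5% CO2 before compound addition. Viability read by CellTiter-Fluor fluorescence, reagent added after 16 hr compound exposure, then 1 hr at 37C, in the same wells as the caspase read.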

[15] = biological target: Nuclear receptor subfamily 1 group I member 2 (Homo sapiens) (UniProt O75469); test: Human pregnane X receptor (PXR) small molecule agonists, qHTS assay (AID 1346982); conditions: PXR-Luc HepG2, CYP3A4 luciferase reporter, 24 h; series mostly up to 92.4 µM; further: nearly all actives have a fitted effect of over 35% in size; further: potency means the concentration at half of the fitted maximal effect
Chain of Nuclear receptor subfamily 1 group I member 2 (Homo sapiens) (O75469 whole entry, looked up): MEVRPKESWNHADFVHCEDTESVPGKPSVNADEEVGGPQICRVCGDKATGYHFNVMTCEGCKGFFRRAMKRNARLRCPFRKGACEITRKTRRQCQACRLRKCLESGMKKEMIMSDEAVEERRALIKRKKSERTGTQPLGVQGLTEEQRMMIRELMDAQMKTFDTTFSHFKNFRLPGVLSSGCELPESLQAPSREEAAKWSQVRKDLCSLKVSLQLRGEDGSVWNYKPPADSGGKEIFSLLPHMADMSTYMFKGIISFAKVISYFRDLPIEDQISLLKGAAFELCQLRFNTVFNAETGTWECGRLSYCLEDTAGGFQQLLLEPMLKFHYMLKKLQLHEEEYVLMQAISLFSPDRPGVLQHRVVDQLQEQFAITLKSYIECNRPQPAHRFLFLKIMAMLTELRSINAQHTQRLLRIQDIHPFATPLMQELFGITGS
In short: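 PXR-Luc HepG2 reporter cells (CYP3A4-driven luciferase) in 5% charcoal-stripped FBS medium, plated 5 h before compound addition, then treated 24 h at 37C. Luciferase read by ONE-Glo luminescence after 30 min at room temperature.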

[16] = qHTS assay to identify small molecule agonists of the progesterone receptor (PR) signaling pathway - cell viability counter screen (AID 1346799; calls by dose curve; further: nearly all actives have a fitted effect of over 45% in size); conditions: PR-UAS-bla HEK293T viability, CellTiter-Glo luminescence, 16 h; series mostly up to 92.4 µM
In short: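 Cells (PR-UAS-bla HEK293T) are plated at 3,000/well in 2% charcoal-stripped FBS medium, rested 6 hr, dosed and incubated 16 hr at 37C. CellTiter-Glo is then added and luminescence measured after 30 min at room temperature.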

[17] = biological target: Thyrotropin-releasing hormone receptor (Homo sapiens) (UniProt P34981); test: qHTS assay to identify small molecule antagonists of the thyrotropin-releasing hormone receptor (TRHR) signaling pathway (AID 1346877; active means well fitted inhibition curve with a large enough effect in the repeat runs, not every such curve was filed as active); conditions: TRHR-HEK293, TRH-induced calcium fluorescence, antagonist mode; series mostly up to 51.3 µM
Chain of Thyrotropin-releasing hormone receptor (Homo sapiens) (P34981 whole entry, looked up): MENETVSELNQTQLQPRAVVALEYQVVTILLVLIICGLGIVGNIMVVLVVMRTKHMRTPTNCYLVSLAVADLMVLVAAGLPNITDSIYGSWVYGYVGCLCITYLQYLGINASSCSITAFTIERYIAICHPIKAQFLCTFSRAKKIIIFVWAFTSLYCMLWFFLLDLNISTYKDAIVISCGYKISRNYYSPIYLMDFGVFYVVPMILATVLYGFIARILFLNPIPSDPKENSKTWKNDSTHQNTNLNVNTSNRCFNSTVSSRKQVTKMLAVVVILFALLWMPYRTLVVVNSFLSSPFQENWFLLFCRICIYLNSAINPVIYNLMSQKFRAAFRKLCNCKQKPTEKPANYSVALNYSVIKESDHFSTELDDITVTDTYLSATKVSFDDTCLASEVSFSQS
In short: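 TRHR-expressing HEK293 cells loaded with calcium dye for 2 h at 37 C; compounds pre-incubated 5 min at room temperature before TRH challenge at 1 nM final. Intracellular calcium fluorescence read kinetically for 3 min; 15 concentrations in triplicate.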

[18] = biological target: Thyrotropin-releasing hormone receptor (Homo sapiens) (UniProt P34981); test: qHTS assay to identify small molecule agonists of the thyrotropin-releasing hormone receptor (TRHR) signaling pathway (AID 1346891; calls by dose curve); conditions: TRHR-HEK293 calcium fluorescence, agonist mode; series mostly up to 57.6 µM
In short: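 Cells: TRHR-Hek293, seeded and incubated 18 h. Dye loading: 2 h at 37 °C. Compound added from DMSO stock by pin tool. Read-out: kinetic calcium fluorescence over 3 min.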

[19] = qHTS assay to identify small molecule agonists or antagonists of the thyroid stimulating hormone receptor (TSHR) signaling pathway - wild type cell line counter screen (AID 1259384; calls by dose curve); conditions: HEK293 wild type, cAMP HTRF counter-screen, active compounds read high; series mostly up to 92.4 µM
In short: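 Wild-type HEK293 cells were plated 18 h at 37 C/5% CO2, pin-dosed with compound plus Ro20-1724 medium, held 30 min at room temperature, then given cAMP-d2 and anti-cAMP-cryptate; fluorescence was read after 1 h. Fifteen concentrations, triplicate.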

COc1ccc(CCO)cc1
outcome [1]: inactive | outcome [2]: inactive | outcome [3]: inactive | Potency [4]: inactive | Potency [5]: inactive | outcome [6]: inactive | outcome [7]: inactive | outcome [8]: inactive | outcome [9]: inactive | outcome [10]: inactive | outcome [11]: inactive | Potency [12]: inactive | outcome [13]: inactive | outcome [14]: inactive | Potency [15]: inactive

N#Cc1cscn1
outcome [1]: inactive | outcome [2]: inactive | outcome [3]: inactive | Potency [4]: inactive | Potency [5]: inactive | outcome [6]: inactive | outcome [16]: inactive | outcome [7]: inactive | outcome [8]: inactive | outcome [17]: inactive | outcome [18]: inactive | outcome [10]: inactive | outcome [11]: inactive | Potency [12]: inactive | outcome [13]: inactive | outcome [14]: inactive | Potency [15]: inactive

Cc1cccc(Cl)c1
outcome [1]: inactive | outcome [19]: inactive | outcome [2]: inactive | outcome [3]: inactive | Potency [4]: inactive | Potency [5]: inactive | outcome [16]: inactive | outcome [7]: inactive | outcome [8]: inactive | outcome [9]: inactive | outcome [17]: inactive | outcome [18]: inactive | outcome [10]: inactive | outcome [11]: inactive | Potency [12]: inactive | outcome [13]: inactive | outcome [14]: inactive | Potency [15]: inactive

CC(=O)c1cc(C)oc1C
outcome [1]: inactive | outcome [3]: inactive | Potency [4]: inactive | Potency [5]: inactive | outcome [16]: inactive | outcome [7]: inactive | outcome [8]: inactive | outcome [17]: inactive | outcome [18]: inactive | outcome [10]: inactive | outcome [11]: inactive | Potency [12]: inactive | outcome [13]: inactive | outcome [14]: inactive | Potency [15]: inactive

CC(C)=CCC[C@@](C)(O)[C@H]1CC=C(C)CC1
outcome [1]: inactive | outcome [19]: inactive | outcome [2]: inactive | outcome [3]: inactive | Potency [4]: inactive | Potency [5]: inactive | outcome [16]: inactive | outcome [7]: inactive | outcome [8]: inactive | outcome [9]: inactive | outcome [10]: inactive | outcome [11]: inactive | Potency [12]: inactive | outcome [13]: inactive | outcome [14]: inactive | Potency [15]: 29.8 µM (active)

O=C(O)CONC(=O)c1ccccc1
outcome [1]: inactive | outcome [2]: inactive | outcome [3]: inactive | Potency [4]: inactive | Potency [5]: inactive | outcome [6]: inactive | outcome [16]: inactive | outcome [7]: inactive | outcome [8]: inactive | outcome [9]: inactive | outcome [17]: inactive | outcome [18]: inactive | outcome [10]: inactive | outcome [11]: inactive | Potency [12]: inactive | outcome [13]: inactive | outcome [14]: inactive | Potency [15]: inactive
